We go through five molecules from PubChem BioAssay.

A short description of assay [1]: optical density shifts of acrAB sulA E. coli – strain DRC41, OD650, 48 h, E. coli filamentation inducer project, primary screen (AID 1152).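 Note: E. coli MC1000 strain DRC41 lacking acrAB efflux pump and sulA.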 The settings on record: higher = more signal, called active from +8 up or from −8 down.
A short description of assay [2]: probe aLefty1 binding on compound microarray – biochemical, small-molecule microarray, 635/667 nm fluorescence, primary screen (AID 1153).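 Note: score merges spot fluorescence with signal-to-noise ratio from the scanned slide images.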 The settings on record: higher = more signal.
The nature of assay [3]: plasmodial surface anion channel blockers, osmotic lysis – cell-based, P. falciparum Indochina, OD700, 1 h, primary screen (AID 1154). The settings on record: P. falciparum Indochina infected RBC osmotic lysis, higher = more signal, called active from +8 up or from −8 down.
Assay [4] in a line: plasmodial surface anion channel blockers, osmotic lysis – cell-based, P. falciparum Indochina, OD700, 2 h, primary screen (AID 1155).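 Note: lysis reports solute entry through the parasite surface anion channel PSAC.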 The settings on record: P. falciparum Indochina infected erythrocytes, higher = more signal, called active from +8 up or from −8 down.
A short description of assay [5]: changes in parasitized red cell lysis, either direction – P. falciparum Indochina, OD700, 3 h, PSAC antagonist project, primary screen (AID 1156). The settings on record: P. falciparum-infected erythrocytes, osmotic lysis, higher = more signal, called active from +8 up or from −8 down.
The nature of assay [6]: plasmodial surface anion channel blockers, osmotic lysis – cell-based, P. falciparum Indochina, OD700, 18 h, primary screen (AID 1157). The settings on record: P. falciparum Indochina infected erythrocytes, osmotic lysis OD700, 18 h; higher = more signal, called active from +8 up or from −8 down.
Assay [7] in a line: S6 kinase pathway phospho-S6 level changes – cell-based, A549, cytoblot, luminescence, serum-stimulated, primary screen (AID 1158).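 Note: serum-stimulated A549 lung adenocarcinoma cells; signal is phosphorylated S6 detected by cytoblot immunostaining with HRP secondary.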 The following applies: 5 h, higher = more signal.
The target in assay [8] is NADPH oxidase 2 (Homo sapiens) (UniProt P04839). The assay can be described thus: compounds shifting NOX2 Amplex Red fluorescence – cell-based, HEK293-NOX2, PMA-stimulated, NOX inhibitor project, primary screen (AID 1159). Note: test concentration not given here. The settings on record: 45 min, higher = more signal, called active from +8 up or from −8 down.
Assay [9] deals with NADPH oxidase 4 (Homo sapiens) (UniProt Q9NPH5). Description: compounds shifting NOX4 Amplex Red fluorescence – cell-based, HEK293-NOX4, tetracycline-induced, NOX inhibitor project, primary screen (AID 1160). The settings on record: HEK293-NOX4, Amplex Red H2O2 fluorescence, 45 min; higher = more signal, called active from +8 up or from −8 down.
Assay [10] addresses NADPH oxidase 5 (Homo sapiens) (UniProt Q96PH1). The assay can be described thus: compounds shifting NOX5 Amplex Red fluorescence – cell-based, HEK293-NOX5, NOX inhibitor project, primary screen (AID 1161). The following applies: HEK293-NOX5, ionomycin, 45 min, higher = more signal.
Assay [11] in a line: compound effects on lung adenocarcinoma cell viability – A549, calcein-AM fluorescence, 48 h, basal, profiling panel (AID 1162). Note: test concentration not given here. The following applies: higher = more signal.
Assay [12] is described as follows: compound effects on differentiated 3T3-L1 adipocyte viability – cell-based, 3T3-L1 adipocytes, calcein-AM fluorescence, 48 h, basal, profiling panel (AID 1163). Note: test concentration not given here. The following applies: 3T3-L1 adipocytes viability, higher = more signal.
Assay [13] is described as follows: compound effects on hepatocellular carcinoma cell viability – HepG2, calcein-AM fluorescence, 48 h, basal, profiling panel (AID 1164). Note: test concentration not given here. The following applies: higher = more signal.
A short description of assay [14]: compound effects on multiple myeloma cell viability – MM1S, calcein-AM fluorescence, 48 h, basal, profiling panel (AID 1165).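 Note: viability of MM1S multiple myeloma cells under basal unstimulated conditions; test concentration not given here.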 The settings on record: higher = more signal.
Assay [15] can be described thus: calcein-AM signal in unstimulated myeloma cells – cell-based, calcein-AM fluorescence, 48 h, PK04 Diversity Set, profiling panel (AID 1166).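 Note: cells grown under basal conditions without added stimulus; test concentration not given here.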 The settings on record: RPMI8226 myeloma viability, higher = more signal.
A short description of assay [16]: JC-1 mitochondrial signal, unstimulated HepG2 cells – cell-based, JC-1 fluorescence, 24 h, 100 nL compound, profiling panel (AID 1167). Note: test concentration not given here. The following applies: HepG2 mitochondrial potential, higher = more signal.
Assay [17] is described as follows: JC-1 mitochondrial signal, unstimulated adipocytes – cell-based, JC-1 fluorescence, 3T3-L1 adipocytes, 24 h, 100 nL compound, profiling panel (AID 1168). Note: test concentration not given here. The following applies: JC-1 mitochondrial fluorescence, higher = more signal, called active from +8 up or from −8 down.
A short description of assay [18]: JC-1 mitochondrial signal, unstimulated myeloma cells – cell-based, JC-1 fluorescence, RPMI8226, 24 h, 100 nL compound, profiling panel (AID 1169). Note: test concentration not given here. The settings on record: JC-1 mitochondrial potential fluorescence, higher = more signal.
Assay [19] in a line: JC-1 mitochondrial signal, unstimulated MM1S myeloma – cell-based, JC-1 fluorescence, 24 h, 100 nL compound, profiling panel (AID 1170). Note: test concentration not given here. The settings on record: MM1S mitochondrial potential, higher = more signal.
A short description of assay [20]: resazurin metabolic signal in A549 cells – cell-based, resazurin fluorescence, 24 h, PK04 Diversity Set, profiling panel (AID 1171). Note: test concentration not given here. The settings on record: A549 viability, higher = more signal, called active from +8 up or from −8 down. In general terms: The colour change of resazurin is a common sign of viable cells or microbes.

Calls of active or inactive are those of the source.

NADPH oxidase 4 (Homo sapiens), sequence (Q9NPH5 whole entry, looked up): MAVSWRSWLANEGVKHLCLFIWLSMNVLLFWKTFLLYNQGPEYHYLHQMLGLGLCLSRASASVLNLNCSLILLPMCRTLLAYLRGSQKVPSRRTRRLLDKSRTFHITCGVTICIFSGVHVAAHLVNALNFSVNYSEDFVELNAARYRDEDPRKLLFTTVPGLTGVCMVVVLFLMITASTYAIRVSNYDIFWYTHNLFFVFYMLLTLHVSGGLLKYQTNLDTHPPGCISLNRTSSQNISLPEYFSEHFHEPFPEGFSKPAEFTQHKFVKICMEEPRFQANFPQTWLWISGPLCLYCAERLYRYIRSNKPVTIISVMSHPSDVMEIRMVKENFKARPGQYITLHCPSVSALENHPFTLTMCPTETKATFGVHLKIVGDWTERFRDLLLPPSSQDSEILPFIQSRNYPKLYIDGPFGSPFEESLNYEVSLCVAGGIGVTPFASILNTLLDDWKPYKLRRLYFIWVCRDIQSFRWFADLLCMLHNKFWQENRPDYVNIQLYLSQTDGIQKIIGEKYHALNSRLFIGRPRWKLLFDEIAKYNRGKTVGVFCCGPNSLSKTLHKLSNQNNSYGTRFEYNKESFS
NADPH oxidase 2 (Homo sapiens), sequence (P04839 whole entry, looked up): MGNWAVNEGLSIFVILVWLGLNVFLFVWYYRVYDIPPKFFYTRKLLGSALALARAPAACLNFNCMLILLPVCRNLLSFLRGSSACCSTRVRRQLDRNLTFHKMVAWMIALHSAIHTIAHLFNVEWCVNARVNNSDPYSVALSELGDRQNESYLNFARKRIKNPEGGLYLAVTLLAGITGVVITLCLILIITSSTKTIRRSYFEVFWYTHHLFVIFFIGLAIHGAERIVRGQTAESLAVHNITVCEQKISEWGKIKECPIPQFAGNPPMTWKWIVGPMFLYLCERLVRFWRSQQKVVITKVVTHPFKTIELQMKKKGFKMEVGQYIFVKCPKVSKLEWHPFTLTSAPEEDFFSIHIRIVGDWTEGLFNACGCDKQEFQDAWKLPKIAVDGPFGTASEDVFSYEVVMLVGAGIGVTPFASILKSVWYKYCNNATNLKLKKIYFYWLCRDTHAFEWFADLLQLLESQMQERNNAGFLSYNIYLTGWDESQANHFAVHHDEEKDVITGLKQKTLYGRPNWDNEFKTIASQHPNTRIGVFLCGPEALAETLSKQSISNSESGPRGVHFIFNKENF
NADPH oxidase 5 (Homo sapiens), sequence (Q96PH1 whole entry, looked up): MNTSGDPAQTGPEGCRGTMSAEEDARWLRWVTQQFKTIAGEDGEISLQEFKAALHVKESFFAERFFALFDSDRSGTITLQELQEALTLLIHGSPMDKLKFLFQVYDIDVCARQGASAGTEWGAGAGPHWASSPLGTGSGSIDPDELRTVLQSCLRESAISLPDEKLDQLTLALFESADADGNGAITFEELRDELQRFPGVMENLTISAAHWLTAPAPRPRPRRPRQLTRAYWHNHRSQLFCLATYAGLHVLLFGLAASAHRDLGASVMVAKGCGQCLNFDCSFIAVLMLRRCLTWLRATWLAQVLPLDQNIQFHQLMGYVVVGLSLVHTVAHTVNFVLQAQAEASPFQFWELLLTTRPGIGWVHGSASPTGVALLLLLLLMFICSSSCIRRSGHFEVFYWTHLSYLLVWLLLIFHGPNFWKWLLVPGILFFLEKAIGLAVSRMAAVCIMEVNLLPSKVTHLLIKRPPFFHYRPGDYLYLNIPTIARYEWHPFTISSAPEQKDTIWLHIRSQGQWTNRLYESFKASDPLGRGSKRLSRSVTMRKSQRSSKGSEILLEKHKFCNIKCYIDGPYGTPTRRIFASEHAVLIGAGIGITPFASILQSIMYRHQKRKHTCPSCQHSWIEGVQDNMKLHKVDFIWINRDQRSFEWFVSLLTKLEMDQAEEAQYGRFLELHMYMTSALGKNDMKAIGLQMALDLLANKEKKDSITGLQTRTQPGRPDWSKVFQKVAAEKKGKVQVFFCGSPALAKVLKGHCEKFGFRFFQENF

Consider `Cn1c(=O)n2n(c1=O)[C@H]1[C@H](O)[C@@H]3O[C@@H]3C(=O)[C@H]1CC2`, for which the z-score in assay [1] was 0.498 (inactive); in assay [3], -0.259 (inactive); in assay [4], -0.0607 (inactive); in [5] it was -0.596 (inactive); in assay [6], 0.18 (inactive); in [7], -0.0231. Further, the z-score in [8] was -1.2 (inactive); in [9], 0.171 (inactive); in assay [10] it was 0.888; in [11] it was 0.365; in assay [12] it was -0.137; in assay [13], 0.902. For the same molecule, the z-score in [14] is -0.382; in assay [15] it was 0.308; in [16], 0.45; in assay [17], 0.194 (inactive); in [18] it was 0.731; in [19], 0.0623. Moreover, the z-score in assay [20] was -0.495 (inactive). For the same molecule, in assay [2], the composite z-score was -0.0984.

Consider `CO[C@H](C1CCCCC1)[C@H](C)C=CCC(=O)OCCCc1ccccc1`, for which the z-score in assay [1] is 0.101 (inactive); in assay [3] it was 1.56 (inactive); in [4], 0.726 (inactive); in [5], -1.17 (inactive); in assay [6], 0.22 (inactive); in [7] it was -0.285. Also, the z-score in [8] was 0.435 (inactive); in assay [9], -3.56 (inactive); in [10] it was -2.56; in assay [11] it was 0.19; in [12], -0.518; in assay [13] it was -0.0782. The z-score in assay [14] was -0.237; in [15], 0.182; in assay [16], 0.639; in assay [17] it was -0.249 (inactive); in [18] it was 0.773; in assay [19] it was -0.199. For the same molecule, the z-score in [20] is 0.301 (inactive). Moreover, the composite z-score in assay [2] is -0.194.

As to `COc1cccc([C@@H]2Oc3ccc(OC)cc3C(=O)[C@H]2O)c1`, the z-score in [1] was -0.542 (inactive); in assay [3] it was 4.92 (inactive); in assay [4], -0.384 (inactive); in assay [5], 1.13 (inactive); in assay [6], -1.28 (inactive); in [7] it was 2.08. The z-score in [8] is -2.25 (inactive); in [9], -1.51 (inactive); in assay [10] it was -1.77; in assay [11], 0.0549; in [12], 0.856; in assay [13] it was -2.24. For the same molecule, the z-score in assay [14] was -2.89; in assay [15], -2.25; in [16], -2.31; in [17] it was -0.0174 (inactive); in assay [18] it was 1.04; in assay [19] it was -0.27. For the same molecule, the z-score in assay [20] was -0.214 (inactive). Further, the composite z-score in assay [2] was -0.101.

In the case of `CCOC(=O)[C@H](CC(C)C)NC(=O)CCC1CC(OC(=O)NCCc2ccc(F)cc2)CC2(CCCC(COC(=O)NCCc3ccc(Cl)cc3)O2)O1` (stereo not given in full), the z-score in assay [1] was -1.29 (inactive); in [3], 2.96 (inactive); in assay [4] it was -0.44 (inactive); in assay [5] it was 0.235 (inactive); in assay [6], 0.0264 (inactive); in [7] it was -0.146. In addition, the z-score in assay [8] is 0.333 (inactive); in assay [9], 1.32 (inactive); in [10], 1.33; in [11] it was -0.977; in assay [12] it was 0.248; in assay [13], -0.49. The z-score in [14] is 0.73; in assay [15], -1.23; in assay [16], -1.04; in [17], 0.133 (inactive); in assay [18] it was -0.0969; in assay [19], -0.232. The z-score in assay [20] was 0.608 (inactive). The molecule further registered a composite z-score in [2] of 0.18.

As to `COc1cc(O)c(C(=O)C=Cc2ccc3c(c2)OCO3)c(OC)c1`, the z-score in assay [1] is -0.59 (inactive); in assay [3], 18.9 (active); in [4], 2.42 (inactive); in [5], 0.484 (inactive); in assay [6], 0.885 (inactive); in [7], -0.523. For the same molecule, the z-score in [8] is 0.0679 (inactive); in assay [9], 0.142 (inactive); in [10], -0.0252; in [11], -0.553; in [12], 0.154; in assay [13], -0.932. Also, the z-score in assay [14] is -1.62; in [15], -1.36; in assay [16] it was -0.591; in assay [17] it was -0.646 (inactive); in assay [18], -0.23; in assay [19] it was -0.533. Also, in assay [20], the z-score is 0.0731 (inactive). Moreover, the composite z-score in assay [2] was 0.0056.
